Growth data for eight compounds are collected here from PubChem BioAssay (NCI).

About 83,000 compounds went through this panel and 20% of them were active in at least one assay; those are over-represented in the sample as a whole.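 Plates (96-well) were seeded with cells, treated with compound at one concentration, and incubated for 48 hours before percent growth was determined.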 Values without a mark were called inactive. Active and inactive are the calls of the source. The calls were made as follows: active = growth percent below 10; inactive = the rest.

Holding throughout (experiment): NCI-60 one-dose screen, 48 h (100 = growth as untreated, 0 = no growth, -100 = all killed)
Common to all, as to details: 10 µM unless noted

Experiment [1] concerns HCT-15 colon.
Experiment [2] has as its system HT29 colon.
Experiment [3] relates to SNB-75 CNS.
Experiment [4] relates to SNB-19 CNS.
In experiment [5] the test system is U251 CNS.
Experiment [6] deals with PC-3 prostate.
The test system of experiment [7] is SK-MEL-5 melanoma.
The test system of experiment [8] is UACC-62 melanoma.
For experiment [9], the system named is LOX IMVI melanoma.
For experiment [10], the system named is SK-MEL-28 melanoma.
The test system of experiment [11] is SK-MEL-2 melanoma.
The test system of experiment [12] is SN12C renal.
The subject of experiment [13] is UO-31 renal.
The subject of experiment [14] is ACHN renal.
Experiment [15] relates to CAKI-1 renal.
Experiment [16] concerns CCRF-CEM leukemia.
For experiment [17], the system named is MOLT-4 leukemia.
In experiment [18] the test system is TK-10 renal.
Experiment [19] deals with A498 renal.
For experiment [20], the system named is EKVX NSCLC.

In the case of `COc1ccc(-c2nc(-c3nc4ccc(F)cc4[nH]3)cc3c2[nH]c2ccccc23)cc1`, the growth in [1] is 36.1%; in experiment [2], 32.8%; in experiment [3], 60.8%; in experiment [4] it was 62.3%; in experiment [5], 29.4%; in experiment [6], 27.6%. In addition, the growth in [7] was 51.1%; in experiment [8], 41.4%; in experiment [9], 29.5%; in experiment [10], 57.4%; in [11] it was 29.4%; in experiment [12], 23.1%. Also, the growth was 7.03% (active) in experiment [13]; 32.1% in experiment [14]; 15.2% in experiment [15]; 17.6% in experiment [16]; 22.5% in experiment [17].
`O=C(CCCn1c2c(sc3ccccc32)c(=O)n2nnc(-c3ccccc3)c12)NCCc1cnc[nH]1`: the growth in experiment [1] was -62.8% (active); in experiment [2], -100% (active); in experiment [3], -55.1% (active); in experiment [4] it was 27.3%; in experiment [5], -83.2% (active); in [6], -84.5% (active). In addition, the growth in [7] was -67.1% (active); in experiment [8], -68.6% (active); in experiment [9], -49.8% (active); in experiment [10], -92% (active); in experiment [11], -90.3% (active); in [12] it was 1.75% (active). The growth was -89.4% (active) in experiment [18]; -19.4% (active) in experiment [14]; -84% (active) in experiment [15]; 27.2% in experiment [19]; 38.4% in experiment [16]; 79.4% in [17].
Consider `COc1ccc(C(=O)/C=C/c2ccc(/C=C/c3cc(OC)c(OC)c(OC)c3)cc2)cc1`, for which the growth is 33.6% in experiment [1]; 36.2% in experiment [2]; 59.8% in experiment [3]; 74.4% in [4]; 36.3% in experiment [5]; 52.2% in experiment [6]. Besides, the growth in experiment [7] was 62%; in [8], 53.7%; in experiment [9], 24.7%; in experiment [10], 84.7%; in [11], 65.1%; in experiment [12], 56.7%. In addition, the growth in experiment [13] is 40.6%; in experiment [14] it was 68.1%; in experiment [15], 74.4%; in experiment [19] it was 80%; in [16] it was 19.6%; in [17], 9.62% (active).
In the case of `C/C(=C\c1csc(C)n1)[C@@H]1C[C@@H]2O[C@]2(C)CCC[C@H](C)[C@H](O)[C@@H](C)C(=O)C(C)(C)[C@@H](O)CC(=O)N1`, the growth in experiment [1] is -93.4% (active); in [2], -10.4% (active); in experiment [3] it was -19.4% (active); in experiment [4], -41.4% (active); in [5], -100% (active); in experiment [7], -89.9% (active). For the same compound, the growth is -93.7% (active) in [8]; -100% (active) in experiment [9]; -43.3% (active) in experiment [10]; -46.7% (active) in experiment [11]; -25.6% (active) in experiment [20]; -81.1% (active) in [12]. The growth in [13] is -85.7% (active); in experiment [18], -68% (active); in experiment [14], -100% (active); in experiment [15], -88.4% (active); in experiment [19], -28.7% (active); in experiment [17], -27.5% (active).
`COc1ccc(NC(=O)c2cc3ccccc3nc2Nc2cc(OC)c(OC)c(OC)c2)cc1`: the growth in experiment [1] was 36.3%; in [2] it was 64.3%; in experiment [3], 69.4%; in experiment [4], 78.9%; in experiment [5], 54.2%; in experiment [7] it was 44.3%. In addition, the growth in [8] was 64.4%; in experiment [9], 52.8%; in experiment [10], 73.2%; in experiment [11], 89.2%; in experiment [12], 69.7%; in [13], 59.7%. Besides, the growth was 90.7% in experiment [18]; 53% in experiment [14]; 70.2% in experiment [15]; 43.6% in experiment [16]; 49.2% in experiment [17].
For the compound `CC/C=C\C[C@H](O)C/C=C1/C(=O)C(Cl)=C[C@@H]1C/C=C\CCCC(=O)O`, the growth was 16.2% in [1]; 71.7% in experiment [3]; 74.7% in [4]; 17.5% in experiment [5]; 43.7% in [6]; 69.1% in experiment [7]. Further, the growth in experiment [8] was 1.46% (active); in experiment [9] it was 4.09% (active); in experiment [10], 43.7%; in [11] it was 54%; in experiment [20] it was 63.9%; in experiment [12], 22.8%. Also, the growth in [13] was 64.2%; in [18], 78.9%; in experiment [14] it was 45.3%; in experiment [15] it was 79.1%; in [19], 134%; in experiment [16], 2.58% (active). Besides, the growth in experiment [17] is 40.5%.
For the compound `O=S(=O)(NCCCNc1cc(-c2cn(-c3ccccc3)nc2-c2cccc(O)c2)ccn1)c1ccc(Br)cc1`, the growth is -18.7% (active) in [1]; -24.4% (active) in experiment [2]; 25.8% in experiment [3]; 27.3% in experiment [4]; 4.89% (active) in experiment [5]; -56.3% (active) in experiment [7]. For the same compound, the growth in experiment [8] is -5.16% (active); in [9], -29.5% (active); in [10], -36.2% (active); in [11], -5.21% (active); in [20], 30.5%; in experiment [12], 16.5%. The growth is 32.2% in experiment [18]; 10.2% in experiment [14]; 13% in experiment [15]; 25.2% in [19]; 12.2% in [16]; -5.44% (active) in experiment [17].
With `CCC(c1ccc(OC)cc1)C(CC)c1ccc(OCC[N+](C)(C)C)cc1` (centres undefined), the growth is 91.5% in experiment [1]; 28.4% in experiment [2]; 40% in experiment [3]; 19.3% in experiment [4]; 18.9% in experiment [5]; 15.4% in experiment [7]. The growth in [8] was 30.3%; in [9] it was 42.9%; in experiment [10], 45.1%; in [11], 94%; in experiment [20] it was 81.1%; in experiment [12], 34.1%. Further, the growth in experiment [13] was 82.2%; in [18], 76.4%; in experiment [14] it was 91%; in [15], 99.2%; in [19], 93.2%; in experiment [16], 58.8%. In addition, the growth in experiment [17] is 51.8%.
